Data published in PubChem BioAssay (NCATS).
Inconclusive results are not listed. Unmarked numbers belong to inactive results. Activity calls are given as the source filed them. The call rests on the fitted dose curve; in most records, active means well fitted inhibition curve with a large enough effect; inconclusive means small, poorly fitted or top-dose-only effect; inactive means flat fitted curve, though single readings scatter.
Potency means the concentration at half of the fitted maximal effect.

The compounds below were run on Zika virus NS2B-NS3 protease (assay: Primary screen GU AMC qHTS for Zika virus inhibitors (AID 1347154; further: nearly all actives have a fitted effect of over 70% in size;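 on activity change, negative = inhibition: 0% = no-inhibitor control and -100% = no-enzyme control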)). Details: Zika NS2B-NS3 unlinked protease, AMC fluorogenic substrate; series mostly up to 54.1 µM; activity change, negative = inhibition: at the top concentration.
Outline: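 Unlinked Zika NS2B hydrophilic domain–NS3 protease complex at 25 nM in 10 mM Tris-HCl pH 8.0, 0.01% Tween 20, with an AMC peptide substrate. Fluorescence change (340/450 nm) over 15 min at room temperature, normalized to controls, fitted to 4-parameter Hill.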
In the case of `CCCCOC(=O)CCCCCCCCC(=O)OCCCC`, the “activity change, negative = inhibition” value is reported as -1.19%.
With `CCCCCC[C@@H](CCC)C(=O)O` the “activity change, negative = inhibition” value was -1.77%.
For `CCCC(=O)O[C@]1(C(=O)CC)CC[C@H]2[C@@H]3CCC4=CC(=O)CC[C@]4(C)[C@H]3[C@@H](O)C[C@@]21C`, the “activity change, negative = inhibition” value was -5.29%.
For `O=C(CS(=O)Cc1ccco1)NC/C=C\COc1cc(CN2CCCCC2)ccn1` (stereo not drawn), the “activity change, negative = inhibition” value was -2.37%.
For `CC(=O)N1CCN(c2ccc(O)cc2)CC1`, the “activity change, negative = inhibition” value was 4.83%.
In the case of `CC1(C)OC(=O)Nc2ccc(Br)cc21`, the “activity change, negative = inhibition” value is reported as 0.346%.
With `CC(C)(c1ccc(O)cc1)c1ccc(O)cc1` the “activity change, negative = inhibition” value was -5.2% [at 104 µM].
`CN(C)C(=O)CNC(=O)Cc1ccccc1` was tested, and the “activity change, negative = inhibition” value was 6.25%.
`COc1cc(NS(=O)(=O)c2ccc(N)cc2)nc(C)n1` was tested, and the “activity change, negative = inhibition” value was -3.77%.
`O=C(O)c1ccc(OCCN2CCCCC2)cc1` was tested, and the “activity change, negative = inhibition” value was 0.736%.
For `CCOc1c(N2CCOCC2)cnn(C)c1=O`, the “activity change, negative = inhibition” value was -5.93%.
`OC[C@]1(O)OC[C@@H](O)[C@H](O)[C@@H]1O` was tested, and the “activity change, negative = inhibition” value was -1.66%.
In the case of `CC(C)C(=O)OCc1cccc(OC(=O)[C@@H]2N3C(=O)[C@@H](NC(=O)Cc4ccccc4)[C@H]3SC2(C)C)c1`, the “activity change, negative = inhibition” value is reported as -7.78%.
With `CC(NCCC(c1ccccc1)c1ccccc1)c1ccccc1` (stereo not drawn) the “activity change, negative = inhibition” value was -8.89%.
`CCOC(=O)c1cc(=O)c2c(OCC(COc3cccc4oc(C(=O)OCC)cc(=O)c34)OC(=O)[C@@H](N)CCCCN)cccc2o1` was tested, and the “activity change, negative = inhibition” value was 1.01%.
`CC(C)NCCCC1(C(N)=O)c2ccccc2-c2ccccc21` was tested, and the “activity change, negative = inhibition” value was -5.17%.
For `COc1ccc2cc(C=O)ccc2c1`, the Potency was 31.6 µM (active).
For `CCOC(=O)N1CCC(n2c(=O)[nH]c3cc(Cl)ccc32)CC1`, the “activity change, negative = inhibition” value was 0.623%.
For `O=C(O)c1ccccc1Nc1cc(Cl)ccc1C(=O)O`, the “activity change, negative = inhibition” value was -8.54% [at 25.8 µM].
In the case of `CN1C(CSCC(F)(F)F)Nc2cc(Cl)c(S(N)(=O)=O)cc2S1(=O)=O` (stereo not drawn), the “activity change, negative = inhibition” value is reported as -3.21%.
`CC(C)CCCC(C)NCCC(C)C` (stereo not drawn) was tested, and the “activity change, negative = inhibition” value was 0.862%.
For `O=[N+]([O-])c1nccn1CO[C@@H](CO)[C@H](O)CO`, the “activity change, negative = inhibition” value was -1.31%.
For `CN1CCC(N(Cc2cccs2)c2ccccc2)CC1`, the “activity change, negative = inhibition” value was -8.2%.
In the case of `CN(C)CCN1CCN(c2cccc(Cl)c2)C1=O`, the “activity change, negative = inhibition” value is reported as 4.99%.
For `Nc1cccc2c(N)cccc12`, the Potency was 36.9 µM (active).
For `COc1ccc2c(c1)CCCC2=O`, the “activity change, negative = inhibition” value was 1.47%.
In the case of `CCCCCN(CCCOC)C(=O)C(CCC(=O)O)NC(=O)c1ccc(Cl)c(Cl)c1` (stereo not drawn), the “activity change, negative = inhibition” value is reported as -0.0102%.
In the case of `Nc1c[n+](N2CCOCC2)no1`, the Potency is reported as “inactive”.
For `Nc1ccc(C(=O)OCC(O)CO)cc1` (stereo not drawn), the “activity change, negative = inhibition” value was -4.17%.
For `CC(C)OP(=O)(CP(=O)(OC(C)C)OC(C)C)OC(C)C`, the “activity change, negative = inhibition” value was -6.33%.
`CCC(CN)=C(c1ccccc1)c1ccccc1` was tested, and the “activity change, negative = inhibition” value was -4.2%.
`Cc1onc(-c2ccccc2)c1C(=O)Cl` was tested, and the “activity change, negative = inhibition” value was -0.96%.
In the case of `CSCC[C@H](NC(=O)[C@H](Cc1c[nH]c2ccccc12)NC(=O)CCNC(=O)OC(C)(C)C)C(=O)N[C@@H](CC(=O)O)C(=O)N[C@@H](Cc1ccccc1)C(N)=O`, the “activity change, negative = inhibition” value is reported as 1.66%.
In the case of `CCCCCCCCCCCCCCCC[n+]1ccccc1`, the “activity change, negative = inhibition” value is reported as -15.7%.
For `CC(Oc1c(Cl)cccc1Cl)C1=NCCN1` (stereo not drawn), the “activity change, negative = inhibition” value was -7.87%.
In the case of `O=C(O)Cn1c(=O)n(Cc2ccc(Br)cc2F)c(=O)c2ccc(Cl)cc21`, the “activity change, negative = inhibition” value is reported as -2.43%.
For `CCCC(CCC)(C(=O)OCC)C(=O)OCC`, the “activity change, negative = inhibition” value was 8.66%.
`CCCc1ccc(OCC(=O)N2CCN(C(=O)COc3ccc(CCC)cc3OC)CC2)c(OC)c1` was tested, and the “activity change, negative = inhibition” value was -4.08%.
